Test systems include HT29 colon; SNB-75 CNS; SNB-19 CNS; U251 CNS; PC-3 prostate; SK-MEL-5 melanoma; UACC-62 melanoma; LOX IMVI melanoma; SK-MEL-28 melanoma; SK-MEL-2 melanoma.
Assay in all cases: NCI-60 one-dose screen, 48 h (100 = growth as untreated, 0 = no growth, -100 = all killed)
What all share (settings): 10 µM

This is part of a sample that, as a whole, favours compounds with a hit. Of some 83,000 tested, about 20% had one in any assay.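 Cells were grown in 96-well plates and exposed to the test compound at a single concentration for 48 hours; results are reported as percent growth, with values below 10 considered active.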 A number with no mark means an inactive call. Calls of active or inactive are those of the source.

Consider `O=C(/C(=C/c1ccccc1)CN1CCCCC1)c1ccccc1`, for which the growth with HT29 colon is -30.6% (active); in the assay on SNB-75 CNS it was 30.6%; with SNB-19 CNS it was 45.9%; in the assay on U251 CNS it was -22.7% (active); with PC-3 prostate, -9.65% (active); in the assay with SK-MEL-5 melanoma, -86% (active). Moreover, the growth in the assay on UACC-62 melanoma was -67% (active); in the assay with LOX IMVI melanoma, -75.1% (active); in the assay with SK-MEL-28 melanoma it was -63% (active); in the assay on SK-MEL-2 melanoma it was -67% (active).
`COc1ccc(-c2cc(/C=C3\C(=O)Nc4ccc(Cl)cc43)[nH]n2)cc1OC`: the growth with HT29 colon was 93.5%; with SNB-75 CNS, 64.2%; with SNB-19 CNS it was 90.9%; with U251 CNS, 95.2%; in the assay with PC-3 prostate, 88.4%; in the assay with SK-MEL-5 melanoma it was 73%. Also, the growth in the assay on UACC-62 melanoma is 95.9%; in the assay on LOX IMVI melanoma, 90.5%; in the assay on SK-MEL-28 melanoma it was 99.3%; with SK-MEL-2 melanoma, 99.5%.
Take `COC(=O)C1(C)Cc2cc(OC(C)=O)c(OC(C)=O)cc2N1` (stereo not given): the growth in the assay on HT29 colon was 79.8%; with SNB-75 CNS it was 82%; with SNB-19 CNS it was 105%; with U251 CNS, 81.5%; in the assay with PC-3 prostate, 64.7%; with SK-MEL-5 melanoma, 76.3%. Further, the growth is 56.6% with UACC-62 melanoma, 66% in the assay on LOX IMVI melanoma, 100% in the assay on SK-MEL-28 melanoma and 85.2% with SK-MEL-2 melanoma.
Turning to `CCN(CC)CCC(CNc1c(C)cnc2cc(Cl)ccc12)c1ccc(Cl)cc1` (stereo not given), the growth with HT29 colon was 14.8%; with SNB-75 CNS, 65.3%; in the assay on SNB-19 CNS, 68.1%; in the assay on U251 CNS, 48.6%; in the assay on PC-3 prostate, 55.9%; in the assay on SK-MEL-5 melanoma, -94.2% (active). Besides, the growth is -28.8% (active) with UACC-62 melanoma, 33.6% in the assay with LOX IMVI melanoma, -88.8% (active) in the assay with SK-MEL-28 melanoma and 92.8% in the assay on SK-MEL-2 melanoma.
For `O=C(Nc1nc(-c2ccccc2Cl)cs1)c1cc(-c2ccc(Cl)cc2)nc2ccc(Cl)cc12`, the growth is 6.1% (active) with HT29 colon; 20.6% with SNB-75 CNS; 39% in the assay on SNB-19 CNS; 12.5% in the assay with U251 CNS; 20.8% in the assay on PC-3 prostate; -25.4% (active) with SK-MEL-5 melanoma. Further, the growth in the assay on UACC-62 melanoma is 37.5%; in the assay on LOX IMVI melanoma, 15%; in the assay on SK-MEL-28 melanoma, 53.5%; with SK-MEL-2 melanoma it was 10.7%.
In the case of `CN1CCCNc2c(c(=O)c2=O)NCCCN(C)CCCNc2c(c(=O)c2=O)NCCCN(C)CCCNc2c(c(=O)c2=O)NCCCN(C)CCCNc2c(c(=O)c2=O)NCCCN(C)CCCNc2c(c(=O)c2=O)NCCCN(C)CCCNc2c(c(=O)c2=O)NCCCN(C)CCCNc2c(c(=O)c2=O)NCCC1`, the growth is 59.3% in the assay on HT29 colon; 84.3% in the assay with SNB-75 CNS; 40.5% with SNB-19 CNS; 15.2% in the assay on U251 CNS; 77.5% in the assay on PC-3 prostate; 39.6% with SK-MEL-5 melanoma. Also, the growth with UACC-62 melanoma was 43.7%; with LOX IMVI melanoma, 58.1%; in the assay with SK-MEL-28 melanoma, 22.6%; with SK-MEL-2 melanoma, 76.6%.
Regarding `O=C1/C(=C\c2ccc(F)cc2)CN(C(=O)c2ccccc2)C/C1=C\c1ccc(F)cc1`, the growth is -50.9% (active) with HT29 colon; 48.1% in the assay on SNB-75 CNS; 61.3% in the assay with SNB-19 CNS; -25% (active) with U251 CNS; 22.1% in the assay with PC-3 prostate; 34.3% in the assay with SK-MEL-5 melanoma. The growth in the assay with UACC-62 melanoma was 4.27% (active); with LOX IMVI melanoma it was -55.9% (active); in the assay on SK-MEL-28 melanoma, 34.8%; in the assay with SK-MEL-2 melanoma, 54.8%.
Take `N#Cc1cccc(OCc2nc(N)nc(N)c2-c2ccc(Cl)c(Cl)c2)c1`: the growth in the assay on HT29 colon was 9.63% (active); in the assay on SNB-75 CNS, 51.7%; in the assay with SNB-19 CNS, 47.1%; with U251 CNS it was 22%; with PC-3 prostate, 27.5%; in the assay on SK-MEL-5 melanoma, 22.4%. Also, the growth is 22.7% in the assay with UACC-62 melanoma, 15.5% with LOX IMVI melanoma, 53.4% with SK-MEL-28 melanoma and 42.8% with SK-MEL-2 melanoma.
For `CCN1CCN(c2nc3ccccc3c3c(=O)c4ccccc4sc23)CC1`, the growth is 9.96% (active) in the assay with HT29 colon; 44.5% in the assay with SNB-75 CNS; 67.2% in the assay with SNB-19 CNS; 27.9% in the assay with U251 CNS; 43.7% in the assay on PC-3 prostate; 7.43% (active) in the assay with SK-MEL-5 melanoma. Besides, the growth with UACC-62 melanoma is 7.97% (active); with LOX IMVI melanoma it was 23.5%; in the assay with SK-MEL-28 melanoma it was 31.1%; in the assay on SK-MEL-2 melanoma, 98.5%.
`COc1ccc(-c2nc3sccn3c2-c2nc3c([nH]2)C(=O)c2ccccc2C3=O)cc1`: the growth is 96.2% in the assay with HT29 colon; 81.7% in the assay with SNB-75 CNS; 96.4% with SNB-19 CNS; 87.1% with U251 CNS; 73.7% in the assay on PC-3 prostate; 89% with SK-MEL-5 melanoma. For the same compound, the growth with UACC-62 melanoma was 82.2%; in the assay with LOX IMVI melanoma, 90.7%; in the assay with SK-MEL-28 melanoma, 89.6%; with SK-MEL-2 melanoma, 101%.
With `CCCC(F)C(=O)O` (stereo not given), the growth in the assay on HT29 colon was 97.5%; with SNB-75 CNS, 99.2%; in the assay with SNB-19 CNS, 102%; in the assay with U251 CNS, 95.9%; with PC-3 prostate it was 90.5%; in the assay on SK-MEL-5 melanoma, 105%. The growth in the assay with UACC-62 melanoma is 100%; in the assay with LOX IMVI melanoma, 100%; in the assay with SK-MEL-28 melanoma it was 111%; in the assay with SK-MEL-2 melanoma it was 107%.
`COc1ccc2nc3ccccc3c(NCCNCC(C)O)c2c1` (stereo not given): the growth in the assay with HT29 colon is 1.38% (active); in the assay with SNB-75 CNS, 28.1%; in the assay on SNB-19 CNS it was 0.0735% (active); in the assay with U251 CNS it was 1.29% (active); with PC-3 prostate, 4.7% (active); with SK-MEL-5 melanoma, 10.3%. Also, the growth in the assay with UACC-62 melanoma was -59.9% (active); in the assay with LOX IMVI melanoma it was -47.1% (active); in the assay with SK-MEL-28 melanoma, 8.18% (active); in the assay on SK-MEL-2 melanoma it was -21.8% (active).
Turning to `Cc1cc(N(CCCNc2ccnc3cc(Cl)ccc23)Cc2ccc3c(c2)OCO3)nc(N2CCCCC2)n1`, the growth in the assay on HT29 colon is -49.9% (active); in the assay on SNB-75 CNS, -26.5% (active); with SNB-19 CNS, 14.9%; in the assay with U251 CNS, -55% (active); in the assay with PC-3 prostate, -34.6% (active); in the assay on SK-MEL-5 melanoma, -95.3% (active). For the same compound, the growth in the assay on UACC-62 melanoma was -54.7% (active); with LOX IMVI melanoma it was -89% (active); in the assay on SK-MEL-28 melanoma, -81.9% (active); with SK-MEL-2 melanoma, -67.5% (active).

The values above are taken from PubChem BioAssay (NCI).
